Data: PubChem BioAssay (NCATS)
Records with an inconclusive call do not appear. A number with no mark means an inactive call. Activity calls are given as the source filed them. Calls come from the whole dose curve; as a rule, active = well fitted inhibition curve with a large enough effect; inconclusive = small, poorly fitted or top-dose-only effect, or effect the other way; inactive = flat fitted curve, though single readings scatter.

What follows are molecules tested against ATP-dependent 6-phosphofructokinase (Trypanosoma brucei brucei) (UniProt O15648) (assay: qHTS Validation Assay to Find Inhibitors of T. brucei phosphofructokinase (AID 485368)). Conditions: T. brucei PFK enzyme assay, qHTS 7-point titration; series mostly up to 57.5 µM; activity change, negative = inhibition: at the top concentration.
Chain of ATP-dependent 6-phosphofructokinase (Trypanosoma brucei brucei) (O15648 whole entry, looked up): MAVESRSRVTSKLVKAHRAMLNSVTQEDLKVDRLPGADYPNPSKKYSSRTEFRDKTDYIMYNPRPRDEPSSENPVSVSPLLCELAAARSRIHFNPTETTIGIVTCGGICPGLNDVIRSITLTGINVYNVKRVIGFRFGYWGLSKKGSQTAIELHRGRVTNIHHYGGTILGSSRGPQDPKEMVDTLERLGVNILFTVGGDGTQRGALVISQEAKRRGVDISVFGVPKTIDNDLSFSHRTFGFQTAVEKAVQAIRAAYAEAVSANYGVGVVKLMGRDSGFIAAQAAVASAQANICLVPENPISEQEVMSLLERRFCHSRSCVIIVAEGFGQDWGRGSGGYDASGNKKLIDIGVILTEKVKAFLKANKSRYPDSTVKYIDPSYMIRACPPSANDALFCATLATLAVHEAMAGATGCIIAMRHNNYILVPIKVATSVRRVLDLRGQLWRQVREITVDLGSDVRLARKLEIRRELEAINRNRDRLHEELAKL
Description: NIH Molecular Libraries Probe Production Network [MLPCN]
NIH Chemical Genomics Center [NCGC]
PI Name: Malcolm Walkinshaw, University of Edinburgh
Various species of the protozoan family Trypanosomatidae are responsible for a range of serious human diseases in tropical and subtropical areas of the world. […] Many of the disorders caused by trypanosomatids are fatal if left untreated, but most currently used drugs are inefficient and toxic.
Oxidative metabolism involving the mitochondrial tricarboxylic acid cycle and oxidative phosphorylation are repressed in these parasites, and recent RNA interference (RNAi) experiments have shown that even partial depletion of certain individual glycolytic enzymes can lead to the death of cultured parasites. One such glycolytic enzyme, phosphofructokinase (PFK), catalyzes the formation of fructose-1,6-bisphosphate (F1,6BP) and ADP from fructose-6-phosphate (F6P) and ATP, and in many metabolic circumstances makes an important contribution to the control of flux through the glycolytic pathway. As a specific glycolytic target, PFK is particularly attractive as it catalyzes the first irreversible step in glycolysis, and structural and kinetic studies have shown very substantial and essential differences from corresponding host enzymes, allowing for the discovery of parasite-selective inhibitors.
The goal of this screen is to find small-molecule inhibitors of T. brucei PFK using a biochemical assay that measures PFK activity as a function of ADP production. A luminescence-based assay for T. brucei PFK activity has been developed which uses luciferase to detect production of ADP. Traditional luciferase-based nucleotide detection reagents rely on ATP production as a direct substrate for the luciferase reaction; however, PFK catalyzes the transfer of a phosphate from ATP to F6P, resulting in the net depletion of ATP. To directly measure the ADP product of the PFK reaction, we used the ADP-Glo detection kit (Promega), which utilizes two separate reactions to 1) deplete all remaining uncatalyzed ATP and 2) convert all remaining ADP to ATP, which is then detected through a traditional luciferase-coupled reaction. Compounds were screened as a concentration-titration series that ranged from 57 uM to 0.7 nM.
NCGC Assay Protocol Summary:
Substrate buffer was dispensed into white, solid 1536-well plates at 3uL/well in 0.1M triethanolamine (TEA) buffer, pH 8.0, containing final concentrations of 5 mM MgCl2, 0.01% Tween20, 0.5 mM fructose-6-phosphate (F6P) and 0.1mM ATP. Then, 23 nL of compounds or DMSO were delivered to each well using a pin tool. One uL T. brucei PFK (0.1M TEA, 0.01% Tween20, 0.1% bovine serum albumin (BSA) and 1.25nM PFK, final concentrations) was then dispensed, and plates were incubated at room temperature for 45 min. The luminescent detection reagent, ADP-Glo (Promega), was then added in two steps: the first reagent, ADP-Glo (which converts remaining uncatalyzed ATP), was added at 2.5uL/well and incubated for ten minutes at room temperature, and the second component, Kinase Detection reagent (which converts ADP to ATP as a substrate for luciferase-based luminescence), was added immediately after at 5uL/well, followed by one final ten minute room temperature incubation. The plates were measured on a ViewLux plate reader for luminescent signal using a clear filter with a one second exposure. The %Activity was determined from the corrected luminescence values. As no specific T. brucei PFK inhibitors have been identified in the literature, 1x (1.25nM) and 0x PFK enzyme controls (untreated) were included to normalize %Activity of identified inhibitors; 0x enzyme values corresponded to 100%Activity (full inhibition), while 1x PFK enzyme values were used to normalize 0%Activity (no inhibition).
Concentration-response curves were fitted to the signals arising from the resulting luminescence. […]
`CC/C(=C(\c1ccccc1)c1ccc(OCCN(C)C)cc1)c1ccccc1` was tested, and the “activity change, negative = inhibition” value was 22.8%. For `COC(=O)[C@@H]1[C@H]2C[C@H]3c4[nH]c5ccccc5c4CCN3C[C@@H]2CC[C@@H]1O`, the “activity change, negative = inhibition” value was -13.4%. `CCN(CC)CCNC(=O)c1ccc(N)cc1` was tested, and the outcome was “inactive”. In the case of `COc1ccc(Cc2nccc3cc(OC)c(OC)cc23)cc1OC`, the outcome was “inactive”. `O=C(NCCN1CCOCC1)c1ccc(Cl)cc1` was tested, and the outcome was “inactive”. With `CC(=O)N[C@@H](CS)C(=O)O` the “activity change, negative = inhibition” value was 8.77%. With `C[N+](C)(C)CCCCCC[N+](C)(C)C` the outcome was “inactive”. With `CCN(CC)CCOC(=O)c1ccc(N)cc1` the “activity change, negative = inhibition” value was 12.4%. For `O=C(O)CCc1nc(-c2ccccc2)c(-c2ccccc2)o1`, the outcome was “inactive”. With `CCN(CC)C(=O)c1ccc(O)c(OC)c1` the outcome was “inactive”. For `CCn1cc(C(=O)O)c(=O)c2ccc(C)nc21`, the outcome was “inactive”. For `O=C1NC(=O)C(c2ccccc2)(c2ccccc2)N1`, the outcome was “inactive”. `CC(=O)c1ccc(S(=O)(=O)NC(=O)NC2CCCCC2)cc1` was tested, and the “activity change, negative = inhibition” value was 11.8%. `CC1=C(/C=C/C(C)=C/C=C/C(C)=C/C(=O)Nc2ccc(O)cc2)C(C)(C)CCC1` was tested, and the outcome was “inactive”. With `CC(C)(C)c1ccc(C(O)CCCN2CCC(C(O)(c3ccccc3)c3ccccc3)CC2)cc1` (stereo not given) the outcome was “inactive”. In the case of `CC(=O)O[C@]1(C(C)=O)CC[C@H]2[C@@H]3C=C(Cl)C4=CC(=O)[C@@H]5C[C@@H]5[C@]4(C)[C@H]3CC[C@@]21C`, the outcome was “inactive”. `NCCS` was tested, and the outcome was “inactive”. In the case of `CN(C)CCC(c1ccccc1)c1ccccn1` (stereo not given), the outcome was “inactive”. For `CCCCCN(C)CCC(O)(P(=O)(O)O)P(=O)(O)O`, the “activity change, negative = inhibition” value was 22.4%. For `CC(=O)CCCCn1c(=O)c2c(ncn2C)n(C)c1=O`, the outcome was “inactive”.
